In paper PMC7862700, “An all-to-all approach to the identification of sequence-specific readers for epigenetic DNA modifications on cytosine” one finds binding signal data, which are given here for 8 sequences.

What all share (test): DAPPL (digital affinity profiling via proximity ligation, sequencing); 10 mM Tris-HCl pH 7.5, 50 mM NaCl, 1 mM DTT, 4% glycerol, room temperature, 30 min; GST-TFs on glutathione beads, 16-mer random dsDNA library, 0.1% formaldehyde crosslink after washing; high values mean tight binding
Assay [1] deals with T1, FEV (Homo sapiens, UniProt Q99581 1-238).
T1 sequence: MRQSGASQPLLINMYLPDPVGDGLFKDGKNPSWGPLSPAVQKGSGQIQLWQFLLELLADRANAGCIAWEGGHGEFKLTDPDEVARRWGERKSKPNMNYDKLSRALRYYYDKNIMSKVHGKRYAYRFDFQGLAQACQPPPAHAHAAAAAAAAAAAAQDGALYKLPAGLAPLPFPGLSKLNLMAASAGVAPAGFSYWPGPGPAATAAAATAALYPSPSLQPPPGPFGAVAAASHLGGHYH
The settings on record: protein: recombinant; tags: N-terminal GST; dsDNA, one strand shown. Put shortly:
(§1)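 Beads coated with glutathione captured GST-fused human transcription factors that had been expressed in yeast, and the factors were then given DNA barcodes and pooled with a tag-only sample. The pools were incubated with 200 nmole of a random double-stranded 16-mer DNA library in Tris/NaCl/DTT/glycerol buffer for 30 min at room temperature, washed, crosslinked with 0.1% formaldehyde and proximity-ligated with BsaI/T4 ligase at 37 °C for 1 h. PCR amplification and Illumina NextSeq500 sequencing came last. Binding signal is each hexamer's read frequency for a factor divided by its frequency for the tag-only sample.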

In assay [2] the target is ETV5 (Homo sapiens, UniProt P41161 1-510). The settings on record: protein: recombinant; tags: N-terminal GST; dsDNA, one strand shown. In outline: as §1
In assay [3] the target is HSF1 (Homo sapiens, UniProt Q00613 1-529). The settings on record: protein: recombinant; tags: N-terminal GST; chain copies: 3; dsDNA, one strand shown. In outline: as §1
Assay [4] deals with T2, SPIC (Homo sapiens, UniProt Q8N5J4 1-248).
T2 sequence: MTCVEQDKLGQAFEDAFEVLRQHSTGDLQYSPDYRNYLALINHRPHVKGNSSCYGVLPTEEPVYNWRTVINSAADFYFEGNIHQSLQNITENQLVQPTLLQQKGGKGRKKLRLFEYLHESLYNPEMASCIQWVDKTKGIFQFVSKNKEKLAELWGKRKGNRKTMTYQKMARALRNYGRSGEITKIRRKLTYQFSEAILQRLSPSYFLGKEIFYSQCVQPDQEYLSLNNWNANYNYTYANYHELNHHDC
The settings on record: protein: recombinant; tags: N-terminal GST; dsDNA, one strand shown. In outline: as §1

In assay [5] the target is ELF4 (Homo sapiens, UniProt Q99607 1-663). The settings on record: protein: recombinant; tags: N-terminal GST; dsDNA, one strand shown. In outline:
as §1

The target of assay [6] is T3, ELK4 (Homo sapiens, UniProt P28324-2 1-405).
T3 sequence: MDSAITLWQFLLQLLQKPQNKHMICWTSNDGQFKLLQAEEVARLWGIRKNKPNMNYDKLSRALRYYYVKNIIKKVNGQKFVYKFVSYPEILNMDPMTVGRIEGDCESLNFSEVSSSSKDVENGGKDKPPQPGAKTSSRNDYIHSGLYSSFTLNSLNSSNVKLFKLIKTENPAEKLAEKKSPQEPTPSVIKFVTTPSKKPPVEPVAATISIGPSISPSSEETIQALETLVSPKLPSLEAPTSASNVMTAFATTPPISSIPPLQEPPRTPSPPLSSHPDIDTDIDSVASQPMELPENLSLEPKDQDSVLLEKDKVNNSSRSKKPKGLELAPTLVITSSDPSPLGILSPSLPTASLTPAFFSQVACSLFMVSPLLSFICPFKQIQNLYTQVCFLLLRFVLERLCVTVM
The settings on record: protein: recombinant; tags: N-terminal GST; dsDNA, one strand shown. In outline: as §1

For assay [7], the target named is T4, ETV2 (Homo sapiens, UniProt O00321 1-342).
T4 sequence: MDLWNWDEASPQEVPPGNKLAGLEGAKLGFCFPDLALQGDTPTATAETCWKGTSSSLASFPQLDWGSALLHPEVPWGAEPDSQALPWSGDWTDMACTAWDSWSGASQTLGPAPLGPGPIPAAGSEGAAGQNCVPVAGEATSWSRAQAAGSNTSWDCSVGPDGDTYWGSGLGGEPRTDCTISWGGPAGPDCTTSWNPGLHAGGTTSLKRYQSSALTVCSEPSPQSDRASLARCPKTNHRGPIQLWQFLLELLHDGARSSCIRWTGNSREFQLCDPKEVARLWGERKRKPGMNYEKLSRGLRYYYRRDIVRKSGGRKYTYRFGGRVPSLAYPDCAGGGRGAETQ
The settings on record: protein: recombinant; tags: N-terminal GST; dsDNA, one strand shown. In outline: as §1

The target in assay [8] is T5, ELF3 (Homo sapiens, UniProt P78545 1-371).
T5 sequence: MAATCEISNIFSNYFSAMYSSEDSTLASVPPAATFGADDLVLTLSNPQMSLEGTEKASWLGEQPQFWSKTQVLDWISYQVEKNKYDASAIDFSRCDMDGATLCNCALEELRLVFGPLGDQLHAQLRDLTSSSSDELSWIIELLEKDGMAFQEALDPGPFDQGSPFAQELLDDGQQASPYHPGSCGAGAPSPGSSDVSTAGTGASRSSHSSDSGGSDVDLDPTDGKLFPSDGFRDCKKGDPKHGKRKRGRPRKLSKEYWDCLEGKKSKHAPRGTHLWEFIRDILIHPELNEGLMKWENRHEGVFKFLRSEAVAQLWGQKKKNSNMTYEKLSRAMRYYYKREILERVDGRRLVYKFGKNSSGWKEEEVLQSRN
The settings on record: protein: recombinant; tags: N-terminal GST; dsDNA, one strand shown. In outline:
as §1

Assay [9] addresses CRX (Homo sapiens, UniProt O43186 1-299). The settings on record: protein: recombinant; tags: N-terminal GST; dsDNA, one strand shown. Put shortly:
as §1

Assay [10] has as its target ETV1 (Homo sapiens, UniProt P50549 1-477). The settings on record: protein: recombinant; tags: N-terminal GST; dsDNA, one strand shown. Put shortly:
as §1

Sequence of HSF1 (Q00613 whole entry): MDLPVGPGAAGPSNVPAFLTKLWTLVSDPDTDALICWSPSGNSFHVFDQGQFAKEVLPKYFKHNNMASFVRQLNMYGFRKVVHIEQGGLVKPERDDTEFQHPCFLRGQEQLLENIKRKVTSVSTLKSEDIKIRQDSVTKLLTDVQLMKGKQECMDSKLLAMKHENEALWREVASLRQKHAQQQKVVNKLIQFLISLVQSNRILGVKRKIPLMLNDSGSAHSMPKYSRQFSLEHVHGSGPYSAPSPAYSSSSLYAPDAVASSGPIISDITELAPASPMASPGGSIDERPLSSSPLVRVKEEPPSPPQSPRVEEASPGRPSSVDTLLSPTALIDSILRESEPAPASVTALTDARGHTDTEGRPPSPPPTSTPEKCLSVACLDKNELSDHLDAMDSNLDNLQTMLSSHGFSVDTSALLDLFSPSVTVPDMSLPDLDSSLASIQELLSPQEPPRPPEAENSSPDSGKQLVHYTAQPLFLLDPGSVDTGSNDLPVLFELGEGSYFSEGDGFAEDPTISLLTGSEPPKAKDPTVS
Sequence of ETV5 (P41161 whole entry): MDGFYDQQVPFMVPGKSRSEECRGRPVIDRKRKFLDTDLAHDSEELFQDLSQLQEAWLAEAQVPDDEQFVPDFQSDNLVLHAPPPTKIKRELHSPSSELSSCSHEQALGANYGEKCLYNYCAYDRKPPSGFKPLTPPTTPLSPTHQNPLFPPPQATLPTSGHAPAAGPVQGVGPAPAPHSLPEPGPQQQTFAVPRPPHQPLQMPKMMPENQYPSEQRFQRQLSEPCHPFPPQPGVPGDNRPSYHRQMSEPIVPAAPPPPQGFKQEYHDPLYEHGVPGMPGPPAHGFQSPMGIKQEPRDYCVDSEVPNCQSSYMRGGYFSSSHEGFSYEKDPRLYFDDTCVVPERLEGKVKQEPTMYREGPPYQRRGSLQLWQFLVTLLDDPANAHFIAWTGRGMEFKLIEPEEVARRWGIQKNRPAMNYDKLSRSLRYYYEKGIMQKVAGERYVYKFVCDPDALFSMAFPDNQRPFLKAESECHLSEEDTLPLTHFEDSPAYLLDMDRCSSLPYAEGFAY
Sequence of ETV1 (P50549 whole entry): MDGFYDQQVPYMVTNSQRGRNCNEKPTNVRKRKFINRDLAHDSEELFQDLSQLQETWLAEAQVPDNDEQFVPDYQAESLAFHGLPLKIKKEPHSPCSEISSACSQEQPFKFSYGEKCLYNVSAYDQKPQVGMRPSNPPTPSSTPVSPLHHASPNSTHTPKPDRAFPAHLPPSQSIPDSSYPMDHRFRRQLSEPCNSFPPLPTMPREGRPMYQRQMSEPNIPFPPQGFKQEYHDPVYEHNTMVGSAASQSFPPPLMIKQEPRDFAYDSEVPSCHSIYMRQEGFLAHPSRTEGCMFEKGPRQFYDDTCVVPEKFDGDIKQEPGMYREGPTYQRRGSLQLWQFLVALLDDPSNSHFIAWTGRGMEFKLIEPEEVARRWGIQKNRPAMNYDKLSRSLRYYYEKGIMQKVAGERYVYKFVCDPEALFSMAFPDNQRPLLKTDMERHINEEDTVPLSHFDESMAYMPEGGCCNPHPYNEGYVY
Sequence of ELF4 (Q99607 whole entry): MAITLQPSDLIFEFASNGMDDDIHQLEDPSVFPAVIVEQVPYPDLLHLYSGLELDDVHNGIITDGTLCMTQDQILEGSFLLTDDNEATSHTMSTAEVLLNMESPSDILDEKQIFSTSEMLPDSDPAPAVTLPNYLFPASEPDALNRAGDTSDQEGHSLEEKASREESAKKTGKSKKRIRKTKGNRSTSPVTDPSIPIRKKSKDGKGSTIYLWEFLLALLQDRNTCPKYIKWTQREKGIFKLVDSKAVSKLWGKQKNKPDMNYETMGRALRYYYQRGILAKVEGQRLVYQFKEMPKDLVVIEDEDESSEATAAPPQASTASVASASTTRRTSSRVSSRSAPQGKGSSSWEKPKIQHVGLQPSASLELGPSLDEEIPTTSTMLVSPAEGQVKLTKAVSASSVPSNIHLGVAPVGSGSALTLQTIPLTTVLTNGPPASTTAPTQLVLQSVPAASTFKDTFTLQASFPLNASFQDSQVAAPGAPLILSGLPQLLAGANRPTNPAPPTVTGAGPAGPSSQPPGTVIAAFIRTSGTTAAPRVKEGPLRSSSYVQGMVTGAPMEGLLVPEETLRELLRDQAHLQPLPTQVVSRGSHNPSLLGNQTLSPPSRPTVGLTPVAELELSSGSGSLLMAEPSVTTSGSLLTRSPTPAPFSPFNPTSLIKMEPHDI
Sequence of CRX (O43186 whole entry): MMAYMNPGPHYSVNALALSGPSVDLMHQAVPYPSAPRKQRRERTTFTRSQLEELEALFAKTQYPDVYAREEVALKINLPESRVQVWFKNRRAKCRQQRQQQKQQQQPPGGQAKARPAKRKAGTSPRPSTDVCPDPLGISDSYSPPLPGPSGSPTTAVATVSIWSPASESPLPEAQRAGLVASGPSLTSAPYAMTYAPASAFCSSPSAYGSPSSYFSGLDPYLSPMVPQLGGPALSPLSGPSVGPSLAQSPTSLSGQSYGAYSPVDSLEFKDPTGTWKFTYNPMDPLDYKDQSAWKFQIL

As for TATGGC, the binding signal in assay [1] was 1.36 fold enrichment (6-mer frequency, TF over GST control); in assay [2], 1.33 fold enrichment (6-mer frequency, TF over GST control); in assay [3], 1.2 fold enrichment (6-mer frequency, TF over GST control); in assay [4] it was 1.17 fold enrichment (6-mer frequency, TF over GST control); in assay [5], 1.2 fold enrichment (6-mer frequency, TF over GST control); in [6], 1.2 fold enrichment (6-mer frequency, TF over GST control). The binding signal is 1.41 fold enrichment (6-mer frequency, TF over GST control) in assay [7]; 1.29 fold enrichment (6-mer frequency, TF over GST control) in [8]; 1.34 fold enrichment (6-mer frequency, TF over GST control) in assay [9]; 1.25 fold enrichment (6-mer frequency, TF over GST control) in [10].

With TCTGGC, the binding signal is 1.16 fold enrichment (6-mer frequency, TF over GST control) in assay [1]; 1.11 fold enrichment (6-mer frequency, TF over GST control) in [2]; 1.89 fold enrichment (6-mer frequency, TF over GST control) in assay [3]; 1.38 fold enrichment (6-mer frequency, TF over GST control) in assay [4]; 1.4 fold enrichment (6-mer frequency, TF over GST control) in assay [5]; 1.44 fold enrichment (6-mer frequency, TF over GST control) in [6]. Also, the binding signal in assay [7] was 1.28 fold enrichment (6-mer frequency, TF over GST control); in [8], 1.03 fold enrichment (6-mer frequency, TF over GST control); in assay [9] it was 1.31 fold enrichment (6-mer frequency, TF over GST control); in [10], 1.24 fold enrichment (6-mer frequency, TF over GST control).

Turning to ATTTAG, the binding signal in [1] is 1.08 fold enrichment (6-mer frequency, TF over GST control); in [2] it was 1.06 fold enrichment (6-mer frequency, TF over GST control); in [3], 1.37 fold enrichment (6-mer frequency, TF over GST control); in assay [4], 1.2 fold enrichment (6-mer frequency, TF over GST control); in assay [5], 1.05 fold enrichment (6-mer frequency, TF over GST control); in [6], 1.17 fold enrichment (6-mer frequency, TF over GST control). Moreover, the binding signal in assay [7] was 1.3 fold enrichment (6-mer frequency, TF over GST control); in assay [8] it was 1.17 fold enrichment (6-mer frequency, TF over GST control); in assay [9], 1.66 fold enrichment (6-mer frequency, TF over GST control); in assay [10], 1.11 fold enrichment (6-mer frequency, TF over GST control).

Take GGCTCT: the binding signal in assay [1] was 1.35 fold enrichment (6-mer frequency, TF over GST control); in assay [2], 1.19 fold enrichment (6-mer frequency, TF over GST control); in assay [3] it was 1.32 fold enrichment (6-mer frequency, TF over GST control); in [4] it was 1.34 fold enrichment (6-mer frequency, TF over GST control); in assay [5], 1.37 fold enrichment (6-mer frequency, TF over GST control); in assay [6], 1.22 fold enrichment (6-mer frequency, TF over GST control). Also, the binding signal was 1.4 fold enrichment (6-mer frequency, TF over GST control) in assay [7]; 1.44 fold enrichment (6-mer frequency, TF over GST control) in [8]; 1.27 fold enrichment (6-mer frequency, TF over GST control) in assay [9]; 1.42 fold enrichment (6-mer frequency, TF over GST control) in assay [10].

Consider CCACTT, for which the binding signal in [1] is 2.3 fold enrichment (6-mer frequency, TF over GST control); in [2] it was 1.99 fold enrichment (6-mer frequency, TF over GST control); in [3], 1.25 fold enrichment (6-mer frequency, TF over GST control); in [4], 1.63 fold enrichment (6-mer frequency, TF over GST control); in [5] it was 1.98 fold enrichment (6-mer frequency, TF over GST control); in assay [6], 1.77 fold enrichment (6-mer frequency, TF over GST control). The binding signal in assay [7] was 1.91 fold enrichment (6-mer frequency, TF over GST control); in [8], 1.59 fold enrichment (6-mer frequency, TF over GST control); in [9], 1.36 fold enrichment (6-mer frequency, TF over GST control); in [10], 1.95 fold enrichment (6-mer frequency, TF over GST control).

On to TCGCTT, for which the binding signal was 1.2 fold enrichment (6-mer frequency, TF over GST control) in assay [1]; 1.38 fold enrichment (6-mer frequency, TF over GST control) in assay [2]; 1.11 fold enrichment (6-mer frequency, TF over GST control) in assay [3]; 1.08 fold enrichment (6-mer frequency, TF over GST control) in assay [4]; 1.24 fold enrichment (6-mer frequency, TF over GST control) in assay [5]; 1.21 fold enrichment (6-mer frequency, TF over GST control) in assay [6]. For the same sequence, the binding signal in assay [7] is 1.05 fold enrichment (6-mer frequency, TF over GST control); in [8] it was 1.18 fold enrichment (6-mer frequency, TF over GST control); in [9] it was 1.15 fold enrichment (6-mer frequency, TF over GST control); in assay [10], 1.24 fold enrichment (6-mer frequency, TF over GST control).

Regarding ATCCCT, the binding signal in assay [1] is 1.3 fold enrichment (6-mer frequency, TF over GST control); in [2] it was 1.3 fold enrichment (6-mer frequency, TF over GST control); in [3], 1.64 fold enrichment (6-mer frequency, TF over GST control); in assay [4], 1.27 fold enrichment (6-mer frequency, TF over GST control); in assay [5], 1.38 fold enrichment (6-mer frequency, TF over GST control); in [6] it was 1.33 fold enrichment (6-mer frequency, TF over GST control). Further, the binding signal is 1.13 fold enrichment (6-mer frequency, TF over GST control) in [7]; 1.22 fold enrichment (6-mer frequency, TF over GST control) in assay [8]; 2.17 fold enrichment (6-mer frequency, TF over GST control) in assay [9]; 1.21 fold enrichment (6-mer frequency, TF over GST control) in [10].

CCTCAG: the binding signal was 1.21 fold enrichment (6-mer frequency, TF over GST control) in assay [1]; 1.12 fold enrichment (6-mer frequency, TF over GST control) in [2]; 1.07 fold enrichment (6-mer frequency, TF over GST control) in [3]; 1.17 fold enrichment (6-mer frequency, TF over GST control) in [4]; 1.3 fold enrichment (6-mer frequency, TF over GST control) in assay [5]; 1.4 fold enrichment (6-mer frequency, TF over GST control) in assay [6]. Also, the binding signal in assay [7] is 1.37 fold enrichment (6-mer frequency, TF over GST control); in assay [8], 1.35 fold enrichment (6-mer frequency, TF over GST control); in assay [9], 1.15 fold enrichment (6-mer frequency, TF over GST control); in assay [10], 1.13 fold enrichment (6-mer frequency, TF over GST control).
